This note sets out measurements from the supplement of paper PMC7411054.

The structures appear in SMILES notation. Structures can show the parent of a compound that is named as a salt.

Test in all cases: lowest phenotypically active concentration; higher = less potent
What all share (conditions): treatment time: 24 h

One experiment has as its system A549-CANX-COX4. Put shortly: (§1)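 After 24 h at 0.3, 1, 3 or 9 µM, with four wells per treatment, fifteen gene-edited A549, HepG2 and WPMY1 reporter lines carrying BFP, GFP and RFP/FusionRed were imaged live. Each well's live-cell features were expressed relative to solvent control wells. Deviation required ≥3 of 4 wells past the 95th percentile of control Euclidean distances, and reproducibility a median replicate Pearson correlation over the 95th percentile of non-replicates. Phenotypic activity rested on both.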

Another experiment concerns HepG2-CANX-COX4. Put shortly: as §1
A further experiment deals with HepG2-GM130-SQSTM1. In a few lines: as §1
A further experiment relates to HepG2-TP53BP1-CLTA. Put shortly:
as §1

For another experiment, the system named is WPMY1-ACTB-RAB5A. Put shortly: as §1
In the next experiment the test system is WPMY1-CANX-COX4. Put shortly:
as §1

The next experiment deals with WPMY1-TP53BP1-CLTA. In a few lines: as §1
For a further experiment, the system named is WPMY1-TUBA1B-RELA. Put shortly: as §1
In a further experiment the test system is A549-TP53BP1-CLTA. Put shortly: as §1
In the next experiment the test system is HepG2-TUBA1B-RELA. In a few lines:
as §1

Turning to `CC(C)(C)c1cc(C(=O)/C=C/c2ccc(C(=O)O)cc2)cc(C(C)(C)C)c1`, the “lowest phenotypically active concentration” value is 9 µM in the experiment on A549-CANX-COX4; at most 0.3 µM in the experiment with HepG2-CANX-COX4; 9 µM with HepG2-GM130-SQSTM1; 9 µM in the experiment with HepG2-TP53BP1-CLTA; at most 0.3 µM with WPMY1-ACTB-RAB5A; at most 0.3 µM with WPMY1-CANX-COX4. Further, the results for the “lowest phenotypically active concentration” value with WPMY1-TP53BP1-CLTA and in the experiment on WPMY1-TUBA1B-RELA were at most 0.3 µM and 3 µM, respectively.
`CC(C)c1cnn2c(NCc3ccccc3)cc(NCCCCCCN)nc12` [BS 181 dihydrochloride]: the “lowest phenotypically active concentration” value with A549-CANX-COX4, in the experiment with A549-TP53BP1-CLTA, with WPMY1-CANX-COX4, with WPMY1-TP53BP1-CLTA and in the experiment with WPMY1-TUBA1B-RELA was 9 µM in each case.
With `Cc1cc(Nc2ccc(NC(=O)c3ccc(Nc4ccnc5ccccc45)cc3)cc2)nc(N)n1`, the “lowest phenotypically active concentration” value in the experiment on A549-TP53BP1-CLTA is 9 µM; in the experiment on HepG2-GM130-SQSTM1 it was 1 µM; in the experiment on HepG2-TP53BP1-CLTA it was 3 µM; in the experiment with HepG2-TUBA1B-RELA, 3 µM; in the experiment with WPMY1-ACTB-RAB5A it was 3 µM; with WPMY1-TP53BP1-CLTA it was 3 µM. For the same molecule, in the experiment on WPMY1-TUBA1B-RELA, the “lowest phenotypically active concentration” value came out at 3 µM.
Consider `COc1c(C=O)c(O)cc2c1C(=O)c1ccccc1C2=O` [Damnacanthal], for which the “lowest phenotypically active concentration” value with A549-TP53BP1-CLTA is 3 µM; in the experiment on HepG2-GM130-SQSTM1, 9 µM; in the experiment with HepG2-TP53BP1-CLTA, 9 µM; with WPMY1-ACTB-RAB5A, 9 µM; in the experiment with WPMY1-CANX-COX4 it was 9 µM; with WPMY1-TP53BP1-CLTA, 9 µM. Moreover, the “lowest phenotypically active concentration” value in the experiment with WPMY1-TUBA1B-RELA amounted to 9 µM.
Take `N#C/C(=C(/N)Sc1ccc(N)cc1)c1ccccc1C(F)(F)F`: the “lowest phenotypically active concentration” value in the experiment with A549-TP53BP1-CLTA was found to be 1 µM; with HepG2-CANX-COX4, 3 µM; with HepG2-GM130-SQSTM1, 9 µM; in the experiment with HepG2-TP53BP1-CLTA, 3 µM; in the experiment on HepG2-TUBA1B-RELA, 9 µM; in the experiment with WPMY1-TP53BP1-CLTA, 9 µM.
On to `Cc1noc(C)c1-c1ccc2c(c1)nc(CCc1ccc(OCCCN(C)C)cc1)n2CCN1CCOCC1`, for which the “lowest phenotypically active concentration” value with A549-TP53BP1-CLTA, with HepG2-CANX-COX4, with HepG2-GM130-SQSTM1, in the experiment with HepG2-TP53BP1-CLTA, with HepG2-TUBA1B-RELA and in the experiment on WPMY1-ACTB-RAB5A was 9 µM throughout. Also, the “lowest phenotypically active concentration” value in the experiment with WPMY1-CANX-COX4, in the experiment on WPMY1-TP53BP1-CLTA and in the experiment on WPMY1-TUBA1B-RELA was 9 µM each time.
`NS(=O)(=O)c1nn2cc(-c3ccccc3)nc2s1`: the “lowest phenotypically active concentration” value with A549-TP53BP1-CLTA, with HepG2-CANX-COX4, with HepG2-GM130-SQSTM1, in the experiment with HepG2-TUBA1B-RELA, with WPMY1-ACTB-RAB5A and in the experiment with WPMY1-TP53BP1-CLTA was 9 µM throughout. In addition, in the experiment on WPMY1-TUBA1B-RELA, the “lowest phenotypically active concentration” value was 9 µM.
On to `COc1cc(OC)c2cc(-c3ccncc3)cnc2c1` [DMPQ dihydrochloride], for which the “lowest phenotypically active concentration” value in the experiment on A549-TP53BP1-CLTA, with HepG2-CANX-COX4, in the experiment with WPMY1-CANX-COX4 and in the experiment on WPMY1-TP53BP1-CLTA was 9 µM in each case.
Turning to `Cc1ccc(NC2=CC(=O)c3sc(C)nc3C2=O)cc1` [Ryuvidine], the “lowest phenotypically active concentration” value in the experiment with A549-TP53BP1-CLTA was 1 µM; in the experiment with HepG2-GM130-SQSTM1, 3 µM; in the experiment with HepG2-TP53BP1-CLTA, 3 µM; in the experiment with WPMY1-ACTB-RAB5A, 1 µM; with WPMY1-CANX-COX4, 3 µM; in the experiment with WPMY1-TUBA1B-RELA it was 1 µM.
With `O=C(NOCC1CC1)c1ccc(F)c(F)c1Nc1ccc(I)cc1Cl`, the “lowest phenotypically active concentration” value in the experiment on A549-TP53BP1-CLTA is at most 0.3 µM; with HepG2-CANX-COX4 it was 1 µM; in the experiment on HepG2-GM130-SQSTM1, at most 0.3 µM; in the experiment on HepG2-TP53BP1-CLTA it was at most 0.3 µM; in the experiment on HepG2-TUBA1B-RELA it was at most 0.3 µM.
As to `O=C(O)[C@@H]1[C@H]2C[C@H]3c4[nH]c5ccccc5c4CCN3C[C@@H]2CC[C@@H]1O` [Yohimbinic acid monohydrate], the “lowest phenotypically active concentration” value with A549-TP53BP1-CLTA, with WPMY1-ACTB-RAB5A, with WPMY1-CANX-COX4, with WPMY1-TP53BP1-CLTA and in the experiment with WPMY1-TUBA1B-RELA was 9 µM each time.
For the molecule `Cc1ccc(NC(=O)c2cccc(N(C)C)c2)cc1NC(=O)c1ccc(O)cc1`, the “lowest phenotypically active concentration” value stood at 3 µM in the experiment with A549-TP53BP1-CLTA and 9 µM with WPMY1-ACTB-RAB5A.
On to `NC(=O)c1cccc(-c2cc(Nc3ccc(OC(F)(F)F)cc3)ncn2)c1`, for which the “lowest phenotypically active concentration” value was determined as 9 µM with A549-TP53BP1-CLTA, 9 µM with HepG2-GM130-SQSTM1, 3 µM in the experiment with WPMY1-ACTB-RAB5A and 9 µM with WPMY1-TP53BP1-CLTA.
Take `CC/C(=C(\CC)c1ccc(O)c(CN(CC)CC)c1)c1ccc(O)c(CN(CC)CC)c1`: the “lowest phenotypically active concentration” value was 1 µM with A549-TP53BP1-CLTA; 1 µM in the experiment with HepG2-GM130-SQSTM1; at most 0.3 µM in the experiment on HepG2-TP53BP1-CLTA; 1 µM in the experiment on HepG2-TUBA1B-RELA; 1 µM in the experiment with WPMY1-ACTB-RAB5A; 1 µM in the experiment on WPMY1-CANX-COX4. The “lowest phenotypically active concentration” value in the experiment on WPMY1-TP53BP1-CLTA and in the experiment on WPMY1-TUBA1B-RELA was 9 µM throughout.
As to `CCCS(=O)(=O)Nc1ccc(F)c(C(=O)c2c[nH]c3ncc(Cl)cc23)c1F`, the “lowest phenotypically active concentration” value in the experiment with A549-TP53BP1-CLTA was 1 µM; in the experiment with HepG2-CANX-COX4, 1 µM; in the experiment on HepG2-GM130-SQSTM1 it was at most 0.3 µM; with HepG2-TP53BP1-CLTA, 1 µM; in the experiment on HepG2-TUBA1B-RELA it was 9 µM.
Consider `CNCCC(Oc1ccc(C(F)(F)F)cc1)c1ccccc1` (configuration not stated) [fluoxetine], for which the “lowest phenotypically active concentration” value in the experiment with A549-TP53BP1-CLTA was 9 µM; with HepG2-TP53BP1-CLTA, 9 µM; with HepG2-TUBA1B-RELA it was 3 µM.
`COc1cc(N2CCC(N)CC2)ccc1Nc1ncc(Cl)c(-c2c[nH]c3ccccc23)n1`: the “lowest phenotypically active concentration” value in the experiment with A549-TP53BP1-CLTA is 3 µM; in the experiment with HepG2-CANX-COX4, 1 µM; in the experiment with HepG2-GM130-SQSTM1, 3 µM; in the experiment with HepG2-TP53BP1-CLTA, 3 µM; with HepG2-TUBA1B-RELA, 1 µM; in the experiment with WPMY1-ACTB-RAB5A, 1 µM. Further, the “lowest phenotypically active concentration” value with WPMY1-CANX-COX4 was 1 µM; in the experiment with WPMY1-TP53BP1-CLTA it was at most 0.3 µM; with WPMY1-TUBA1B-RELA, 1 µM.
For the molecule `O=C(O)Cc1cccc(OCCCN(Cc2cccc(C(F)(F)F)c2Cl)CC(c2ccccc2)c2ccccc2)c1` [GW 3965 hydrochloride], the “lowest phenotypically active concentration” value in the experiment on A549-CANX-COX4, with HepG2-CANX-COX4 and in the experiment on HepG2-TUBA1B-RELA was 9 µM throughout.
On to `CN1[C@@H]2CC[C@H]1C[C@@H](OC(c1ccccc1)c1ccccc1)C2` [benztropine], for which the “lowest phenotypically active concentration” value in the experiment with A549-TP53BP1-CLTA, in the experiment on HepG2-CANX-COX4, in the experiment with HepG2-TP53BP1-CLTA, with HepG2-TUBA1B-RELA, with WPMY1-CANX-COX4 and in the experiment with WPMY1-TUBA1B-RELA was 9 µM in each case.
Turning to `CC(C)COCC(CN(Cc1ccccc1)c1ccccc1)N1CCCC1` (configuration not stated) [bepridil], the “lowest phenotypically active concentration” value with A549-TP53BP1-CLTA, in the experiment on HepG2-CANX-COX4, with HepG2-GM130-SQSTM1, with HepG2-TP53BP1-CLTA, with HepG2-TUBA1B-RELA and with WPMY1-CANX-COX4 was 9 µM throughout. The “lowest phenotypically active concentration” value with WPMY1-TP53BP1-CLTA was determined as 9 µM.
As to `COc1ccc(CCNCc2ccc(OCc3ccc(Cl)nc3)c(OC)c2)cc1OC` [SBE 13 hydrochloride], the “lowest phenotypically active concentration” value in the experiment on A549-TP53BP1-CLTA, with HepG2-TP53BP1-CLTA, in the experiment on HepG2-TUBA1B-RELA, in the experiment on WPMY1-ACTB-RAB5A, in the experiment with WPMY1-CANX-COX4 and in the experiment with WPMY1-TP53BP1-CLTA was 9 µM throughout. Also, the “lowest phenotypically active concentration” value with WPMY1-TUBA1B-RELA was 9 µM.
For `COc1cc2ncnc(Nc3ccc(Cl)cc3F)c2cc1OC`, in the experiment with A549-TP53BP1-CLTA, the “lowest phenotypically active concentration” value came to 3 µM.
Regarding `O=S(=O)(c1cccc2cnccc12)N1CCCNCC1` [fasudil], the “lowest phenotypically active concentration” value in the experiment with A549-TP53BP1-CLTA amounted to 9 µM; in the experiment with HepG2-CANX-COX4, 3 µM; with HepG2-GM130-SQSTM1, 3 µM; in the experiment on HepG2-TP53BP1-CLTA it was 3 µM; with HepG2-TUBA1B-RELA it was 9 µM; in the experiment with WPMY1-ACTB-RAB5A it was 3 µM. The “lowest phenotypically active concentration” value is 3 µM in the experiment with WPMY1-CANX-COX4 and 9 µM with WPMY1-TUBA1B-RELA.
In the case of `C[C@H]1Oc2cc(cnc2N)-c2c(nn(C)c2C#N)CN(C)C(=O)c2ccc(F)cc21`, the “lowest phenotypically active concentration” value in the experiment with A549-TP53BP1-CLTA is 3 µM; with HepG2-CANX-COX4 it was 3 µM; with HepG2-GM130-SQSTM1 it was 3 µM; with HepG2-TP53BP1-CLTA it was 3 µM; in the experiment on HepG2-TUBA1B-RELA it was at most 0.3 µM; in the experiment on WPMY1-TP53BP1-CLTA it was 9 µM.
Consider `O=C(O)C[C@H](O)C[C@H](O)/C=C/c1c(C2CC2)nc2ccccc2c1-c1ccc(F)cc1` [Pitavastatin calcium], for which the “lowest phenotypically active concentration” value is 9 µM in the experiment with A549-TP53BP1-CLTA; 1 µM in the experiment with HepG2-CANX-COX4; 1 µM with HepG2-GM130-SQSTM1; 1 µM in the experiment on HepG2-TP53BP1-CLTA; 1 µM in the experiment on HepG2-TUBA1B-RELA; at most 0.3 µM with WPMY1-ACTB-RAB5A. The “lowest phenotypically active concentration” value in the experiment with WPMY1-CANX-COX4, in the experiment with WPMY1-TP53BP1-CLTA and in the experiment with WPMY1-TUBA1B-RELA was 1 µM throughout.
